{
  "source": "PubChem BioAssay (NCATS)",
  "note": "Results filed as inconclusive are left out. Entries that show only a call come without a potency. Activity calls are given as the source filed them. The call rests on the fitted dose curve; in most records, active means well fitted cell-killing curve with a large enough effect; inconclusive means small, poorly fitted or top-dose-only effect; inactive means flat fitted curve, though single readings scatter. Potency means the concentration at half of the fitted maximal effect.",
  "data": [
    {"assay": "MultiTox-Fluor Cytotoxicity Assay - LYMP1-001 - Live Cells (AID 947)", "conditions": "LYMP1-001 lymphoblastoid cells, live-cell protease fluorescence viability; series mostly up to 92.2 µM", "from_the_text": "NIH Chemical Genomics Center [NCGC]\nNIH Molecular Libraries Screening Centers Network [MLSCN]\nNational Institutes of Environmental Health Sciences [NIEHS]\nNational Toxicology Program [NTP]\nWe have developed a 1536-well cell-based assay for quantitative high throughput screening (qHTS) against a number of cell lines to determine in vitro cytotoxicity of small molecules. This particular assay uses a human lymphoblastoid cell line (LYMP1-001) purchased from Coriell Institute.\nNCGC Assay Protocol Summary:\nThe MultiTox-Fluor Cytotoxicity Assay (Promega) is a homogeneous method to simultaneously measure the relative number of live and dead cells in culture by detecting changes in cell membrane integrity. There are two fluorogenic peptide substrates in the assay reagent. Viable cells are determined when the cell-permeant substrate (GF-AFC) enters the cell and is cleaved by protease from live cells resulting in liberated fluorophore. This live-cell protease activity restricted to viable cells is proportional to cell number. The dead cells are determined by using fluorogenic cell-impermeant peptide substrate (bis-AAF-R110) which cleaved by dead cell proteases leaking from damaged cell membrane.\nUsing the MultiTox-Fluor Cytotoxicity Assay, the relative number of live cells was measured in the lymphoblastoid cell line with complete culture medium following compound treatment for 16 hours. The assay was performed in opaque black Kalypsys 1536-well plates. In the screen, tetraoctylammonium bromide was used as positive control. Library compounds were measured for their ability to cause acute toxicity in the cell line, as reflected by a decrease in live cell protease activity, in a concentration-dependent manner. […] AC50 values were determined from concentration-response data modeled with the standard Hill equation.\nqHTS protocol for MultiTox-Fluor Cytotoxicity assay\n[Step] [Parameter] [Value] [Description]\n1. Reagent; 5 uL; 2500 lymphoblastoid cells/well\n2. Time; 5 hr; 37 C incubation\n4. Controls; 23 nL; Tetraoctylammonium bromide 6.4pM to 92 uM\n5. Time; 16 hr; 37 C incubation\n6. Reagent; 5 uL; MuliTox-Fluor Assay reagent\n7. Time; 60 min; Room Temperature\n8. Detection; live-cell fluorescence (Ex/Em=405/510); EnVision plate reader\nKeywords: cell viability, cytotoxicity, lymphoblastoid cell line, fluorescence, NTPHTS, NTPHTS_NCGC, NIEHS, EPA, DSSTox, MLSMR, MLSCN, NIH Roadmap, qHTS, NCGC", "values": [
      {"smiles": "Cc1c(O)cccc1C(=O)N[C@@H](CSc1ccccc1)[C@H](O)CN1C[C@H]2CCCC[C@H]2C[C@H]1C(=O)NC(C)(C)C", "Potency": "39.8 µM (active)"},
      {"smiles": "COc1ccccc1O", "Potency": "inactive"},
      {"smiles": "NC(=O)c1ncn([C@@H]2O[C@H](CO)[C@@H](O)[C@H]2O)n1", "Potency": "inactive"},
      {"smiles": "Cc1cc(CC(=O)O)n(C)c1C(=O)c1ccc(Cl)cc1", "Potency": "inactive"},
      {"smiles": "CC12CCC(CC1)C(C)(C)O2", "Potency": "inactive"},
      {"smiles": "Nc1ccc(S(=O)(=O)Nc2nccs2)cc1", "Potency": "inactive"},
      {"smiles": "NCCNCCNCCNCCN", "Potency": "inactive"},
      {"smiles": "[Cl][In]([Cl])[Cl]", "Potency": "inactive"},
      {"smiles": "C[C@]12C[C@H](O)[C@H]3[C@@H](CCC4=CC(=O)CC[C@@]43C)[C@@H]1CC[C@@H]2C(=O)CO", "Potency": "inactive"},
      {"smiles": "O=C1c2c(O)cccc2Cc2cccc(O)c21", "Potency": "inactive"},
      {"smiles": "NC(=O)N/N=C/c1ccc([N+](=O)[O-])o1", "Potency": "inactive"},
      {"smiles": "NCCNCCNCCN", "Potency": "inactive"},
      {"smiles": "CC1(C)[C@@H]2CC[C@@]1(C)C(=O)C2", "Potency": "inactive"},
      {"smiles": "O=C1O[C@H]([C@@H](O)CO)C(O)=C1O", "Potency": "inactive"},
      {"smiles": "Cc1cc2nc3c(=O)[nH]c(=O)nc-3n(C[C@H](O)[C@H](O)[C@H](O)CO)c2cc1C", "Potency": "inactive"},
      {"smiles": "CCCCCCCCCCCCOS(=O)(=O)O", "Potency": "inactive"},
      {"smiles": "CN(C)CCC=C1c2ccccc2CCc2ccccc21", "Potency": "inactive"},
      {"smiles": "CCCCOC(=O)c1ccc(O)cc1", "Potency": "inactive"}
    ]}
  ]
}
